# Test results: PMC8384837, “Expanding the binding specificity for RNA recognition by a PUF domain”
# Tests used:
# Assay in all cases: yeast three-hybrid, YBZ-1, SC-Leu-His + 0.5 mM 3-AT, 4 days
# Conditions in all cases: tags: N-Gal4 AD-HA kept; label: inside an RPR1-promoter hybrid RNA with tandem MS2 sites; ssRNA
# [1] = molecular target: PUM1 PUF domain R3-LRR (Homo sapiens, UniProt Q14671 828-1176, C935L;Q939R)
# Outline: (§1)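 The interaction score is the log change in variant frequency from input to selection. Scores were computed in log2 with a pseudocount of 1 for absent variants, using Illumina sequencing of PCR-amplified repeat regions. The input came from four days on SC-Leu and the selection from four days on SC-Leu-His + 0.5 mM 3-AT. The cells were strain YBZ-1 (LexA–MS2 coat fusion, HIS3 reporter) co-expressing Pumilio-1 PUF domain libraries and matching RNA elements from a centromeric plasmid.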
# [2] = molecular target: PUM1 PUF domain R3-YSV (Homo sapiens, UniProt Q14671 828-1176, C935Y;R936S;Q939V)
# Outline: as §1
# [3] = molecular target: PUM1 PUF domain R1-KGL (Homo sapiens, UniProt Q14671 828-1176, S863K;R864G;Q867L)
# Outline: as §1
# [4] = molecular target: PUM1 PUF domain R5-SGV (Homo sapiens, UniProt Q14671 828-1176, C1007S;R1008G;Q1011V)
# Outline: as §1
# [5] = molecular target: PUM1 PUF domain R5-DKR (Homo sapiens, UniProt Q14671 828-1176, C1007D;R1008K;Q1011R)
# Outline: as §1
# [6] = molecular target: PUM1 PUF domain R5-RAN (Homo sapiens, UniProt Q14671 828-1176, C1007R;R1008A;Q1011N)
# Outline: as §1
# [7] = molecular target: PUM1 PUF domain R5-KGV (Homo sapiens, UniProt Q14671 828-1176, C1007K;R1008G;Q1011V)
# Outline: as §1
# [8] = molecular target: PUM1 PUF domain R4-EPR (Homo sapiens, UniProt Q14671 828-1176, N971E;H972P;Q975R)
# Outline: as §1
# [9] = molecular target: PUM1 PUF domain R3-DWS (Homo sapiens, UniProt Q14671 828-1176, C935D;R936W;Q939S)
# Outline: as §1
# [10] = molecular target: PUM1 PUF domain R5-DFP (Homo sapiens, UniProt Q14671 828-1176, C1007D;R1008F;Q1011P)
# Outline: as §1
# Sequence of PUM1 PUF domain R4-EPR (Q14671 828-1176 N971E/H972P/Q975R): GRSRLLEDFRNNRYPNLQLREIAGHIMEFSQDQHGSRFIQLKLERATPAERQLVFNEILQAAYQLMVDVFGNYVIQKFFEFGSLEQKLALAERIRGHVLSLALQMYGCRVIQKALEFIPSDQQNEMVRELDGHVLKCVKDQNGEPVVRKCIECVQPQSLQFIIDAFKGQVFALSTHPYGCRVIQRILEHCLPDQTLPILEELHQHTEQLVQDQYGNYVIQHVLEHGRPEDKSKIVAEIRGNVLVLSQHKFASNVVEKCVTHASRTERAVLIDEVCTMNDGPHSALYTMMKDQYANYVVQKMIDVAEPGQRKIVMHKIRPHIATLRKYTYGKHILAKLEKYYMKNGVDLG
# Sequence of PUM1 PUF domain R5-RAN (Q14671 828-1176 C1007R/R1008A/Q1011N): as the sequence (Q14671 828-1176 N971E/H972P/Q975R) above, with E144N, P145H, R148Q, C180R, R181A, Q184N counted along it
# Sequence of PUM1 PUF domain R1-KGL (Q14671 828-1176 S863K/R864G/Q867L): as the sequence (Q14671 828-1176 N971E/H972P/Q975R) above, with S36K, R37G, Q40L, E144N, P145H, R148Q counted along it
# Sequence of PUM1 PUF domain R3-LRR (Q14671 828-1176 C935L/Q939R): as the sequence (Q14671 828-1176 N971E/H972P/Q975R) above, with C108L, Q112R, E144N, P145H, R148Q counted along it
# Sequence of PUM1 PUF domain R3-YSV (Q14671 828-1176 C935Y/R936S/Q939V): as the sequence (Q14671 828-1176 N971E/H972P/Q975R) above, with C108Y, R109S, Q112V, E144N, P145H, R148Q counted along it
# Sequence of PUM1 PUF domain R3-DWS (Q14671 828-1176 C935D/R936W/Q939S): as the sequence (Q14671 828-1176 N971E/H972P/Q975R) above, with C108D, R109W, Q112S, E144N, P145H, R148Q counted along it
# Sequence of PUM1 PUF domain R5-KGV (Q14671 828-1176 C1007K/R1008G/Q1011V): as the sequence (Q14671 828-1176 N971E/H972P/Q975R) above, with E144N, P145H, R148Q, C180K, R181G, Q184V counted along it
# Sequence of PUM1 PUF domain R5-SGV (Q14671 828-1176 C1007S/R1008G/Q1011V): as the sequence (Q14671 828-1176 N971E/H972P/Q975R) above, with E144N, P145H, R148Q, C180S, R181G, Q184V counted along it
# Sequence of PUM1 PUF domain R5-DKR (Q14671 828-1176 C1007D/R1008K/Q1011R): as the sequence (Q14671 828-1176 N971E/H972P/Q975R) above, with E144N, P145H, R148Q, C180D, R181K, Q184R counted along it
# Sequence of PUM1 PUF domain R5-DFP (Q14671 828-1176 C1007D/R1008F/Q1011P): as the sequence (Q14671 828-1176 N971E/H972P/Q975R) above, with E144N, P145H, R148Q, C180D, R181F, Q184P counted along it
sequence,measurement,setting,value
GGCUAGAACUAGUGGAUCCCCCGGCGCCCGGCGGCUCGAGCCCGGGUAAGUGUAAGUAGUCUGCAUGCCGCCGGGCGCCAUGCCUGCAGGUCGACUCUAGAAAACAUG,binding signal,[1],3.15 log2 enrichment (interaction score)
same,binding signal,[2],2.32 log2 enrichment (interaction score)
GGCUAGAACUAGUGGAUCCCCCGGCGCCCGGCGGCUCGAGCCCGGGUAAGUGUAAAUCGUCUGCAUGCCGCCGGGCGCCAUGCCUGCAGGUCGACUCUAGAAAACAUG,binding signal,[3],3.12 log2 enrichment (interaction score)
GGCUAGAACUAGUGGAUCCCCCGGCGCCCGGCGGCUCGAGCCCGGGUAAGUGUGAAUAGUCUGCAUGCCGCCGGGCGCCAUGCCUGCAGGUCGACUCUAGAAAACAUG,binding signal,[4],2.69 log2 enrichment (interaction score)
GGCUAGAACUAGUGGAUCCCCCGGCGCCCGGCGGCUCGAGCCCGGGUAAGUGUCAAUAGUCUGCAUGCCGCCGGGCGCCAUGCCUGCAGGUCGACUCUAGAAAACAUG,binding signal,[5],5.01 log2 enrichment (interaction score)
same,binding signal,[6],2.21 log2 enrichment (interaction score)
same,binding signal,[7],4.44 log2 enrichment (interaction score)
GGCUAGAACUAGUGGAUCCCCCGGCGCCCGGCGGCUCGAGCCCGGGUAAGUGUACAUAGUCUGCAUGCCGCCGGGCGCCAUGCCUGCAGGUCGACUCUAGAAAACAUG,binding signal,[8],3.74 log2 enrichment (interaction score)
GGCUAGAACUAGUGGAUCCCCCGGCGCCCGGCGGCUCGAGCCCGGGUAAGUGUAUAUAGUCUGCAUGCCGCCGGGCGCCAUGCCUGCAGGUCGACUCUAGAAAACAUG,binding signal,[8],2.23 log2 enrichment (interaction score)
GGCUAGAACUAGUGGAUCCCCCGGCGCCCGGCGGCUCGAGCCCGGGUAAGUGUAAUUAGUCUGCAUGCCGCCGGGCGCCAUGCCUGCAGGUCGACUCUAGAAAACAUG,binding signal,[1],0.21 log2 enrichment (interaction score)
GGCUAGAACUAGUGGAUCCCCCGGCGCCCGGCGGCUCGAGCCCGGGUAAGUGUAAAUGGUCUGCAUGCCGCCGGGCGCCAUGCCUGCAGGUCGACUCUAGAAAACAUG,binding signal,[3],1.8 log2 enrichment (interaction score)
GGCUAGAACUAGUGGAUCCCCCGGCGCCCGGCGGCUCGAGCCCGGGUAAGUGUAAAUAGUCUGCAUGCCGCCGGGCGCCAUGCCUGCAGGUCGACUCUAGAAAACAUG,binding signal,[6],2.14 log2 enrichment (interaction score)
same,binding signal,[9],4.09 log2 enrichment (interaction score)
same,binding signal,[8],4.56 log2 enrichment (interaction score)
GGCUAGAACUAGUGGAUCCCCCGGCGCCCGGCGGCUCGAGCCCGGGUAAGUGUUAAUAGUCUGCAUGCCGCCGGGCGCCAUGCCUGCAGGUCGACUCUAGAAAACAUG,binding signal,[10],5.24 log2 enrichment (interaction score)
